D1 antag: Antagonist of Human D 1 Dopamine Receptor: qHTS; D(1A) dopamine receptor (Homo sapiens), P21728; HEK293 TREx D1 cells, calcium flux, dopamine EC80; stronger effect = lower value; activity change, negative = inhibition, % at 10 µM; 360,000 tested, 3.2% active; in the data active means activity change below about -30%
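Inducible Hek293 Trex D1 cells (tetracycline, overnight, 30 C). Calcium dye 30–90 min RT. Antagonist mode: EC80 dopamine added after 180 s compound read.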
DRD3 agonist: qHTS of D3 Dopamine Receptor Agonist: qHTS. D(3) dopamine receptor (Homo sapiens), P35462. 410,000 tested, 0.58% active. D3R DiscoveRx beta-arrestin cells, luminescence, 90 min. AID 652048, 2013. max activation, %; in the data active means max activation above about 30%
Target sequence (P35462 whole entry, looked up): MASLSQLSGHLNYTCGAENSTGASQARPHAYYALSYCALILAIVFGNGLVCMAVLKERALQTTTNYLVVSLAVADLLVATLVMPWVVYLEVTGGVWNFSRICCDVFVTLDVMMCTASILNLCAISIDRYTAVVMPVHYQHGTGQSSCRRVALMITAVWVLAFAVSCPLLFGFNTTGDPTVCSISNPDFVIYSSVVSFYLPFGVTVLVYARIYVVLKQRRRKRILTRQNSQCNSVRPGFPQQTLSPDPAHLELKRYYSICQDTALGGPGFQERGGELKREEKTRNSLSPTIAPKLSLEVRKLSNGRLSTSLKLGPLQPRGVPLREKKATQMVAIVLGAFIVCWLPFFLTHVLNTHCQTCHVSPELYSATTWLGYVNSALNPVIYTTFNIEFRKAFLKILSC
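Agonist-mode cell screen: cells plated at 1500/well and incubated overnight at 37 °C, then exposed to library compounds for 90 min at 37 °C. Detection reagent was added for 30–60 min at room temperature, and luminescence was read.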
Chronic BCR inh: qHTS Assay to Find Inhibitors of Chronic Active B-Cell Receptor Signaling; ABC-DLBCL IkBa-CBG/CBR reporter, luminescence ratio, 4 h; Potency, µM (highest dose often 46.1 µM), most hits filed as inhibitors; 340,000 tested, 0.05% active; AID 493014, 2011; active means well fitted inhibition curve with a large enough effect in the signal ratio, with a control signal flat, not every such curve was filed as active; inconclusive means small, poorly fitted or top-dose-only effect, or effect the other way, or a change in a side signal; the % refers to the signal ratio
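Cell line TMD8 (human ABC DLBCL), stably expressing tet-inducible CBG68-IkBa fusion and CBR; IMDM/0.5% FBS; cpd up to 46 uM; dox induction, 4 h, 37C/5% CO2; dual luminescence; green/red ratio; MG132 control.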
D1 ag: Allosteric Agonists of the Human D1 Dopamine Receptor: qHTS; HEK293 T-REx D1 cells, calcium flux, agonist mode; activation, % at 2 µM; 360,000 tested, 1% active; AID 504660, 2011; in the data active means activation above about 30%
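Agonism was scored from calcium flux recorded over 180 s (1 read/s) after pintool compound addition, following a 10-cycle baseline. Cells were inducible force-coupled HEK293 TREx D1, plated overnight at 30 C and loaded with no-wash calcium dye.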
D1 potentiator: Potentiators of Human D1 Dopamine Receptor: qHTS. D(1A) dopamine receptor (Homo sapiens), P21728. HEK293 TREx D1 cells, calcium flux, dopamine EC20 potentiation. potentiation, % at 10 µM. 360,000 tested, 0.036% active; in the data active means potentiation above about 30%
DRD3 antagonist: qHTS of D3 Dopamine Receptor Antagonist: qHTS; D(3) dopamine receptor (Homo sapiens), P35462; D3R cells, DiscoveRx beta-arrestin luminescence, antagonist mode; stronger effect = lower value; max response, negative = inhibition, %; 360,000 tested, 2.5% active; AID 652054, 2013; in the data active means max response below about -50%; inconclusive means no clear call, values can overlap the other calls
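Cells expressing the human receptor were seeded at 1500 cells/well, incubated overnight at 37 degrees C in 5% CO2, then exposed to library compounds with dopamine controls for 90 minutes at 37 degrees C before luminescent detection.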
A number is an active result; - = inactive; ? = inconclusive; . = no result shown; ! = repeats disagree. A selection: hits, their analogues and other compounds. The true share with any hit is near 6%.

SMILES	D1 antag	DRD3 agonist	Chronic BCR inh	D1 ag	D1 potentiator	DRD3 antagonist
Cc1ccc(C(=O)N2CCN(Cc3ccc4c(c3)OCO4)CC2)cc1[N+](=O)[O-]	-	-	-	-	-	-
Cc1c(CC(Cl)(Cl)Cl)c2c(n1O)CC(C)(C)CC2=O	-46	-	?	-	-	-
O=C(CNC(=O)Cc1cccc2ccccc12)NCc1ccccc1F	-	-	-	-	-	-
Cc1ccc(C2Nc3ccccc3NC3=C2C(=O)OC(C)C3)cc1 (centres undefined)	-	-	-	-	-	-
CCOc1ccccc1C(=O)N[C@H](C(=O)Nc1nc2c(s1)CCCC2)C(C)C	-	-	-	-	-	-74
CCCc1ccc(S(=O)(=O)N2CCC(c3nnnn3-c3ccc(OC)cc3)CC2)cc1	-	-	.	-	-	.
Cc1ccccc1OCCn1c(C)nc2ccccc21	-41	-	-	-	-	-
Cc1ccc(-c2csc3ncnc(N4CCN(c5ccccc5O)CC4)c23)cc1	-	-	?	-	-	-
CCOc1ccc(C(=O)Nc2cccc3ncccc23)cc1Cl	-30	-	-	-	-	-
CN(C)CCNC(=O)c1ccc2c(c1)N(Cc1c(F)cccc1Cl)C(=O)c1ccccc1S2	-	-	.	-	-	.
Cc1ccc(S(=O)(=O)c2cn(C)c3cc(N4CCOCC4)c(F)cc3c2=O)c(C)c1	-	-	.	-	-	.
Cn1c2cc(C#N)sc2c2cnn(Cc3ccccc3F)c(=O)c21	-	.	.	-	-	.
Oc1c(Br)cc(Br)cc1CNc1cccc2cccnc12	-	-	?	-	-	-58
COc1ccc(C2=C/C(=C/c3cccnc3)C(=O)O2)cc1OC	-	-	-	60	-	-
Fc1ccc(CNC(=S)NC2CCCCCC2)cc1	-36	-	-	-	-	-
Cc1ccc(SCc2nc(-c3ccc(C(=O)NCC(C)c4ccccc4)cc3)oc2C)cc1 (centres undefined)	-	-	.	30	-	.
COc1ccc(NC(=O)c2nnn(Cc3nc(-c4cc(OC)c(OC)c(OC)c4)oc3C)c2C)cc1Cl	-	-	.	-	-	.
COC1=CC(=Cc2c(N)n3nc(CC(=O)N4CCOCC4)sc3nc2=O)C=C(OC)C1=O	-	-	-	191	-	-
COC(=O)CN1C(=O)Nc2ccc(C)cc2C1c1ccccc1 (centres undefined)	-	-	-	-	-	-
O=C1COc2ccc(C(=O)COC(=O)Cc3c(F)cccc3Cl)cc2N1	-31	-	-	-	-	-
Cc1ccc(CNC(=O)c2cc3c(=O)n(C)c4ccccc4c3n2C)o1	-45	-	-	-	.	-
COc1ccc(-c2cn3cccnc3n2)cc1NC(=O)Nc1ccc(Cl)cc1	-	-	.	-	-	.
O=C(c1ccco1)[C@@H]1[C@@H]2C(=O)N(c3ccc(F)cc3)C(=O)[C@@H]2C2c3ccccc3C=CN21 (some centres undefined)	-	.	-	-	-	.
CC(=O)Nc1ccc(C(=O)Nc2ccc3c(c2)OCCO3)cc1	-	-	-	-	-	-
O=C(NCCCN1CCC(Cc2ccccc2)CC1)c1ccc(CS(=O)c2ccccc2Cl)o1 (centres undefined)	.	-	.	.	.	-108
SMILES	D1 antag	DRD3 agonist	Chronic BCR inh	D1 ag	D1 potentiator	DRD3 antagonist
CCCC1=NN(C(=O)C(=O)Nc2ccc(Br)cc2)C(O)(C(F)(F)F)C1 (centres undefined)	-	-	?	-	-	-56
O=S(=O)(NCc1nc2cccnc2n1Cc1ccccc1)c1ccc2c(c1)CCCC2	-	-	.	-	-	.
CCCN1CCN(CCNC(=O)Nc2ccccc2OCC)CC1	-	-	.	-	-	.
COC(=O)c1sc(NC(=O)c2c(C)noc2C)nc1C	-32.5	-	?	-	-	-
O=C(N/N=C/c1cc(Cl)cc([N+](=O)[O-])c1O)c1ccccc1NS(=O)(=O)c1cccs1	-30.4	-	-	-	-	?
CCOc1c2ccc(C(=O)N[C@H](C)C3CCCCC3)cc2nn1CC	-	-	-	-	-	-82
CC(C)c1nn2c(=O)cc(COC(=O)CNC(=O)c3ccccc3Cl)nc2s1	-	-	.	-	-	.
Cc1c(C)n(C)c2ccc(C(=O)NCCc3ccc(Cl)cc3)cc12	-59.2	-	.	-	-	.
Cc1ccc(C)c(CN2C(=O)c3ccccc3S(=O)(=O)c3ccc(C(=O)NCCC4=CCCCC4)cc32)c1	-	-	.	-	-	.
Fc1ccc(N2CCN(Cc3c[nH]c4ccccc34)CC2)cc1	-	.	-	-	-	.
Cc1ccccc1-c1nn2c(=O)cc(CN3CCN(C(=O)c4ccc(C(C)(C)C)cc4)CC3)nc2s1	-	-	.	-	-	.
CCOc1ccc(C2=C/C(=C/c3cccnc3)C(=O)O2)cc1	-	-	?	65	-	-
CC(Oc1ccc(F)cc1)C(=O)Nc1nc(-c2ccccn2)cs1 (centres undefined)	-	-	?	-	-	-69
CC(C)C(c1nnnn1Cc1ccco1)N1CCN(C2CCCC2)CC1 (centres undefined)	-	-	-	-	-	-
CC1(C(=O)NC2CCCCCC2)CCN1C(=O)Cc1ccc(-c2ccccc2)cc1 (centres undefined)	.	-	.	.	.	-
Cc1ccnc(SCC(=O)Nc2sc3c(c2C#N)CCCC3)n1	-33	-	?	-	-	-
C/C(=N\NC(=S)NCCc1ccccc1)c1ccc(O)cc1O	-39	-	?	-	.	-
CC1CC(C)CN(CCCNC(=O)c2ccc3nc(N4CCOCC4)sc3c2)C1 (centres undefined)	-	-	-	-	-	-62.8
CCOc1ccc(CN(C)CCc2ccccn2)cc1	-	-	-	-	-	?
Cc1ccccc1CSCC(=O)NC1CCCC1	-45	-	-	-	-	-
Cc1ccc(S(=O)(=O)N2CCN(Cc3ccccn3)CC2)cc1	-	-	?	-	-	-
c1ccc(C2=NNC(c3ccco3)=Nc3ccccc32)cc1	-32	-	-	-	-	-
O=C(O)c1ccccc1Sc1ccccc1S(=O)(=O)NC1CCCCC1	-	32	-	-	-	-
Cc1cc(C)cc(C(=O)Nc2nnc(SCC(=O)NCC3CCCO3)s2)c1 (centres undefined)	-	-	-	-	-	-
Cc1nn(CC(=O)Nc2ccccc2F)c(=O)c2c(C)n(-c3ccc(Cl)cc3)nc12	-	-	.	-	-	.

Assay outcomes deposited in PubChem by National Center for Advancing Translational Sciences (NCATS).
